ChEMBL document CHEMBL3433997, “St. Jude Leishmania screening dataset” (2016)

Target: Solute carrier family 2, facilitated glucose transporter member 1 (Homo sapiens) (UniProt P11166)
Test: ST_JUDE_LEISH: Cytotoxicity at 2uM final concentration against transgenic Leishmania Mexicana promastigotes LmGLUT1 that are glucose transport deficient and complemented with the human glucose transporter GLUT1. Activity is measured by DNA content using SYBR green in vitro
Assay type: functional

Sequence of Solute carrier family 2, facilitated glucose transporter member 1 (Homo sapiens) (P11166 whole entry): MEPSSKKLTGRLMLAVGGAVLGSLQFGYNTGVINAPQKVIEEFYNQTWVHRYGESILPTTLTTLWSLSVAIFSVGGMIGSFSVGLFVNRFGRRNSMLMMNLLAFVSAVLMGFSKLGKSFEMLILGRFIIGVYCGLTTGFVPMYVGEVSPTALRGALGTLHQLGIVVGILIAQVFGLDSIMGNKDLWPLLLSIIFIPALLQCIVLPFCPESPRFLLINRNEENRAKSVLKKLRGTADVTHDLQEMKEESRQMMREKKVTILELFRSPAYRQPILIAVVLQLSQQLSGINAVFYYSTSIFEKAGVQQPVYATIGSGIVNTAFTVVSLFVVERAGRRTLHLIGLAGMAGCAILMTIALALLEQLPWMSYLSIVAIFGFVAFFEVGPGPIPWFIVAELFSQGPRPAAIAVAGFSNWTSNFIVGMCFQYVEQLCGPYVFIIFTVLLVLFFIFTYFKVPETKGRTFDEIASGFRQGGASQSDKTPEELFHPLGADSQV

Row | Compound | inhibition [%]
1 | COc1ccccc1NC(=S)N/N=C/c1ccc(O)cc1O | 1.28
2 | Nc1nc2c(ncn2COC2COP(=O)(O)OC2)c(=O)[nH]1 (stereo not given) | 12.2
3 | Cc1nn(-c2ccccc2)nc1C(=O)N(Cc1ccc(-c2ccc(CNCCc3ccc(S(C)(=O)=O)cc3)cn2)cc1)C1CC1 | 3.23
4 | CC(CN1CCN(C)CC1)C(=O)Nc1ccc(-c2ccc(-c3nc4cc(C(F)(F)F)ccc4[nH]3)cc2)cc1 (stereo not given) | 6.67
5 | Cc1nnc(-c2ccc3ccccc3c2)c2cn(-c3cccc([N+](=O)[O-])c3)nc12 | 5.1
6 | Cc1[nH]c2ccc(-c3ccccc3)cc2c(=O)c1Br | 1.91
7 | CN1CCC(NCc2ccc(-c3cccc(S(=O)(=O)NCC4CCCO4)c3)cc2)CC1 (stereo not given) | 0.62
8 | CC(C)[C@H](NC(=O)c1ccc(O)c(-c2ccc(Cl)c(Cl)c2)c1)C(=O)NCCN(C)C | 0.25
9 | Cc1[nH]c(C)c(-c2ccc(-c3ccccc3Cl)nc2)c(=O)c1Br | 0.1
10 | COc1ccc2c(NN=Cc3cccc(C)n3)ccnc2c1 | 4.32
11 | CCN(C)c1cc(C(=O)N[C@@H](Cc2ccccc2)[C@H](O)CNC(C)(C)c2cccc(OC)c2)cc(N2CCCC2=O)c1 | 1.69
12 | O=C(/C=C/c1ccc(Cl)c(Cl)c1)NCCCCCN1CCC(NC(=O)Nc2cc(Cl)nc(Cl)c2)CC1 | 1.28
13 | Cn1cc(CN2CCCC(COC(c3ccccc3)c3ccccc3)C2)cn1 (stereo not given) | 1.48
14 | COc1ccc2nccc([C@@H](O)CN3CCC(NS(=O)(=O)c4cc5c(cc4Cl)SCC(=O)N5)CC3)c2c1 | 1.57
15 | CN1CCN(Cc2cccc(-c3ccc4c(Nc5ccc(Oc6ccccc6)cc5)ccnc4c3)c2)CC1 | 12.9
